# According to the supplement of paper PMC12067093, “Discovery and optimisation of a covalent ligand for TRIM25 and its application to targeted protein ubiquitination” (Chemical Science, 2025):
# Of roughly 21,000 targets only a part is listed; those with the largest changes were picked by preference.
# Compound: CC1Cc2ccccc2N1C(=O)C1CCCN(C1)C(=O)CCl (mixture of isomers) [TRIM25 ligand 11 (diastereomer mixture)]
# Assay: probe-labelled cysteine peptide fold change vs DMSO (competition) (log2 fold change); higher = less target engagement (more negative = stronger competition)
# Conditions: THP-1, incubation time: 4 h
# 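Also: competitive chemoproteomic profiling in live THP-1 cells with an iodoacetamide desthiobiotin (IA-DTB) probe, comparing probe-labelled peptide intensities in compound-treated cells against DMSO-treated controls.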
# Sequence of UniProt Q9H270 (Q9H270 whole entry, looked up): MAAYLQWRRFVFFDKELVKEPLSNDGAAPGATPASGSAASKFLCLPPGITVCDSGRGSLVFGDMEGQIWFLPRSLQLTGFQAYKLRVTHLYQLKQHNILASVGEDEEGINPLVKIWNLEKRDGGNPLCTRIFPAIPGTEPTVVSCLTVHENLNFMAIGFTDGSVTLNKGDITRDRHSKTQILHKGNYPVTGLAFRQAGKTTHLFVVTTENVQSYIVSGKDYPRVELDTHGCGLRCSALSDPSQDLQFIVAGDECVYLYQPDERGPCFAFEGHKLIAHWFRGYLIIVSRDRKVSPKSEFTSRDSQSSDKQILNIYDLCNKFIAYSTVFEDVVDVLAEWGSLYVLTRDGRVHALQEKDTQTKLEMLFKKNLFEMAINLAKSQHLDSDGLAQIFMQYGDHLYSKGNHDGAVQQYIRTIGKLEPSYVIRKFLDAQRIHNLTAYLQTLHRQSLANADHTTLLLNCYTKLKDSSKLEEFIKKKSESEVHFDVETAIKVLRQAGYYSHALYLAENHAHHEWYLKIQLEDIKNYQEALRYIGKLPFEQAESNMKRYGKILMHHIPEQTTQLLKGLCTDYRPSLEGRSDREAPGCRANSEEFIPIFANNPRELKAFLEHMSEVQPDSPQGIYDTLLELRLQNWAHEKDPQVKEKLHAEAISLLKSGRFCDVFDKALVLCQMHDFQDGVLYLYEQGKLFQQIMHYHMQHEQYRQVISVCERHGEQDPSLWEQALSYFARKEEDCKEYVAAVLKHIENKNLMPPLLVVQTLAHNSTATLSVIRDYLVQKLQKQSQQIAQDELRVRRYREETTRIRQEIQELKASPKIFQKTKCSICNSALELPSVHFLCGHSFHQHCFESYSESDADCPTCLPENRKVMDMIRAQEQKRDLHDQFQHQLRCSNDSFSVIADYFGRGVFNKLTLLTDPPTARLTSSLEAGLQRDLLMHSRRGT
# Sequence of UniProt Q96RL1 (Q96RL1 whole entry, looked up): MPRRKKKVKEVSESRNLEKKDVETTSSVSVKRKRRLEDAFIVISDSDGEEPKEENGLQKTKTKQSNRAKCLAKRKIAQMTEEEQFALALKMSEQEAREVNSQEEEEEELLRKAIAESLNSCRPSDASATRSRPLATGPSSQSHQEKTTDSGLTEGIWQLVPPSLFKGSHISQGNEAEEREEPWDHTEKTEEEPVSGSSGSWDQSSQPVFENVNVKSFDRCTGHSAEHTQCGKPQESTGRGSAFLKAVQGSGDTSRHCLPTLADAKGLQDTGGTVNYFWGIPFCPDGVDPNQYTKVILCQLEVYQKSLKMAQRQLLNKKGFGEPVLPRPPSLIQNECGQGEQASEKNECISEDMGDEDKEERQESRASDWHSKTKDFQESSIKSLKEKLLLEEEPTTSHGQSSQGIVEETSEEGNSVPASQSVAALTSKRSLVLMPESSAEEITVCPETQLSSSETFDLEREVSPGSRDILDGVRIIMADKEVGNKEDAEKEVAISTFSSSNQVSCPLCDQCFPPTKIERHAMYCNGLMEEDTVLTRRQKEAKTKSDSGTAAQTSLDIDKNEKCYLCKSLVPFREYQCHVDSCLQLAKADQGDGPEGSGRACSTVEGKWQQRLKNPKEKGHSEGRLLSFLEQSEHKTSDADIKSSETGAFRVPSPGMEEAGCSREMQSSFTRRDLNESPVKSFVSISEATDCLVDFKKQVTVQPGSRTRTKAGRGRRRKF
# Sequence of UniProt Q9H3M7 (Q9H3M7 whole entry, looked up): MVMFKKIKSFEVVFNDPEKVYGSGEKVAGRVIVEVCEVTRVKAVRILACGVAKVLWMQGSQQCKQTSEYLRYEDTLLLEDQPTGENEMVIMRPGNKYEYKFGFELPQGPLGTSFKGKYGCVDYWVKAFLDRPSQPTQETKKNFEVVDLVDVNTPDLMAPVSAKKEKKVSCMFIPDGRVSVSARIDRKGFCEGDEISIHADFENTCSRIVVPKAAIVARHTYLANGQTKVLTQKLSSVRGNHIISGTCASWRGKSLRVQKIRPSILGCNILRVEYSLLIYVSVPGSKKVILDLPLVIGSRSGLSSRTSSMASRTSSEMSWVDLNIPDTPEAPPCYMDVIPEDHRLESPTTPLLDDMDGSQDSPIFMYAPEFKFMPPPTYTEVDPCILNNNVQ
# Sequence of UniProt Q96AY4 (Q96AY4 whole entry, looked up): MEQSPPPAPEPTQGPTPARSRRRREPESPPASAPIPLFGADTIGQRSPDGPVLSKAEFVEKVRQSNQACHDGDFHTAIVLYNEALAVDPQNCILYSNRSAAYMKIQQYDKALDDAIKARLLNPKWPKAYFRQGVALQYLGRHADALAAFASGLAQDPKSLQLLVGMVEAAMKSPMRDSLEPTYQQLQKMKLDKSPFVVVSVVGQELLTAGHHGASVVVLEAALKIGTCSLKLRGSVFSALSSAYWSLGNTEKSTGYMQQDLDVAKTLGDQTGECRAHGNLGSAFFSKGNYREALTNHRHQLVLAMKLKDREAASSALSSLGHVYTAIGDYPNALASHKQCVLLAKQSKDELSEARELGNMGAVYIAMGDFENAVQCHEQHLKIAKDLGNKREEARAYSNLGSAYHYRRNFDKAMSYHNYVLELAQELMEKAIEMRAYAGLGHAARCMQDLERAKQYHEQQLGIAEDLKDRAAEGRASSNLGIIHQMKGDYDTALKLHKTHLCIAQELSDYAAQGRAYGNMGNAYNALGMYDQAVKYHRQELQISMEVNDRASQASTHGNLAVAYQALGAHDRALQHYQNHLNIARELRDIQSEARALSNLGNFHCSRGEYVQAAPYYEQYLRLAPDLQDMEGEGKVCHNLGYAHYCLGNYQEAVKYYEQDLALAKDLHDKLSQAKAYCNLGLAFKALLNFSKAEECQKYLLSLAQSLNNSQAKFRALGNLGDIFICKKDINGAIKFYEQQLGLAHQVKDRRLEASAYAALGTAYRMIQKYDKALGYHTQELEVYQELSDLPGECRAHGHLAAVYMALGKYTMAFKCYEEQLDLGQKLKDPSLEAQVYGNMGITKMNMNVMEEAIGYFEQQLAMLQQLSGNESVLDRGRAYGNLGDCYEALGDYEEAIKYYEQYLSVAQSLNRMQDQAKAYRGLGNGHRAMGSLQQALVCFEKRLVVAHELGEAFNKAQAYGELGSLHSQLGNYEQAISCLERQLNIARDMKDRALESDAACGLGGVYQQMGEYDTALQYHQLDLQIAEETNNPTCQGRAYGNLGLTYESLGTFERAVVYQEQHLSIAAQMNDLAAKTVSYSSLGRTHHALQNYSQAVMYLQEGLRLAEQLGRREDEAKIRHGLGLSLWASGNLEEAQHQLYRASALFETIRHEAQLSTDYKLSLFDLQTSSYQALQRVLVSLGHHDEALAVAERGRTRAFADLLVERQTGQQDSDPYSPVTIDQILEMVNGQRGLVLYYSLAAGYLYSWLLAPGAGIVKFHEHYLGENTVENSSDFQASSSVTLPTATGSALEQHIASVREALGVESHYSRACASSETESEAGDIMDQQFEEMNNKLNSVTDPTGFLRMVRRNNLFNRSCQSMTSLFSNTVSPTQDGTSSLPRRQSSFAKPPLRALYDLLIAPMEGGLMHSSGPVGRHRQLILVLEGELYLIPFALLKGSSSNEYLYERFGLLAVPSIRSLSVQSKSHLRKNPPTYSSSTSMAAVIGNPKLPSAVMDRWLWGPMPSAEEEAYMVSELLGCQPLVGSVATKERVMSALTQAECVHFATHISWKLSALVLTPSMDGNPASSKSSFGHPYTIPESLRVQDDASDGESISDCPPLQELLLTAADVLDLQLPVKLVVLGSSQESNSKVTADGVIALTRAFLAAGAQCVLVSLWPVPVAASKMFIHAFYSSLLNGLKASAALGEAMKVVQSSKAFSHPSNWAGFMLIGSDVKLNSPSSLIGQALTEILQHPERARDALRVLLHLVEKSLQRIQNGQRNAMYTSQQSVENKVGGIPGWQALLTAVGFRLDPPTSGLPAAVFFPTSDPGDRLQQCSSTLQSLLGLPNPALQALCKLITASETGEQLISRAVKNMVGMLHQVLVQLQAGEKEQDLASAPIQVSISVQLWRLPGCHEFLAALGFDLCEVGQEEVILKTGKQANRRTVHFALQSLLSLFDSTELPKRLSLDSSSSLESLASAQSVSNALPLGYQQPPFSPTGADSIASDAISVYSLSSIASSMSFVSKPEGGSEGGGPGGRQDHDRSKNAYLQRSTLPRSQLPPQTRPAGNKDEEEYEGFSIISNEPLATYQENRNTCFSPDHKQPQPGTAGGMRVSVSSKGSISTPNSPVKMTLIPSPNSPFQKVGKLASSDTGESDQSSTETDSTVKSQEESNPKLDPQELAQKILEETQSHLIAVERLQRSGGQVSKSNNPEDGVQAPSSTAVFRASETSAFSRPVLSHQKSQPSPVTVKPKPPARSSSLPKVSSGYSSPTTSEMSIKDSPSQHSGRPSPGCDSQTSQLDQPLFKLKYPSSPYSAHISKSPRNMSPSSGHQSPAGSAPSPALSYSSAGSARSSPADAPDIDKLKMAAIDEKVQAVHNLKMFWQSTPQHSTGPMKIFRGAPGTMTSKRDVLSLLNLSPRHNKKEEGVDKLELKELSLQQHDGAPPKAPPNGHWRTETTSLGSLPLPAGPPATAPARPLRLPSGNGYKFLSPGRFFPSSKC
# Sequence of UniProt Q8IWB7 (Q8IWB7 whole entry, looked up): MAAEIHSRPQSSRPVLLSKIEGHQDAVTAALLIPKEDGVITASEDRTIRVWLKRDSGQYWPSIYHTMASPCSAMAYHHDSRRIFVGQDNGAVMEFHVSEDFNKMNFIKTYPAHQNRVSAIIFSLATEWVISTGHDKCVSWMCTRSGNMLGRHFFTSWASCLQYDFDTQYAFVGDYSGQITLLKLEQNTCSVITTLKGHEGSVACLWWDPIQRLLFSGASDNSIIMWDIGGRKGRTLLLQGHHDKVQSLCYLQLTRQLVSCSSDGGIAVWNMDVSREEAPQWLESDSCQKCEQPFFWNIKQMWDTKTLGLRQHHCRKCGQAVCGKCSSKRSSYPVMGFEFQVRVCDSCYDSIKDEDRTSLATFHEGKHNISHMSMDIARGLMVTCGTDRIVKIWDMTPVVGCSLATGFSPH
Target,probe-labelled cysteine peptide fold change (10 µM),probe-labelled cysteine peptide fold change (50 µM)
UBA7_P41226_223_DGDLVTFSGIEGMVELNDCDPR (UniProt P41226),0.000986,0.0382
UBR4_Q5T4S7_1662_LCTFTITQK (UniProt Q5T4S7),-0.119,-0.0801
TTYH3_Q9C0H2_486_CENTPLIGR (UniProt Q9C0H2),-0.0936,-0.00547
TXNIP_Q9H3M7_36_VIVEVCEVTR (UniProt Q9H3M7),0.136,0.375
USP20_Q9Y2K6_8_DLCPHLDSIGEVTKEDLLLK (UniProt Q9Y2K6),-0.12,-0.352
WDFY1_Q8IWB7_189_LEQNTCSVITTLK (UniProt Q8IWB7),0.462,0.551
TRPM7_Q96QT4_1426_DQETVCSK (UniProt Q96QT4),-0.118,-0.219
TTC4_O95801_174_HFAEAVNWCDEGLQIDAK (UniProt O95801),-0.0931,0.216
WDR55_Q9H6Y2_5_TCEERPAEDGSDEEDPDSMEAPTR (UniProt Q9H6Y2),-0.76,-0.645
TXNRD1_Q16881_577_IICNTK (UniProt Q16881),0.634,0.851
WDR11_Q9BZH6_411_NSSSGVSPLYSPVSFCGIPVGVLQNK (UniProt Q9BZH6),-0.0944,-0.0348
VASP_P50552_7_SETVICSSR (UniProt P50552),0.55,0.717
UNK_Q9C0B0_100_YDEATGLCPEGDECPFLHR (UniProt Q9C0B0),0.613,0.284
UNC13D_Q70J99_255_CREDQWYPLEPR (UniProt Q70J99),-0.0799,-0.0552
VEZF1_Q14119_327_TCMSEETSNQK (UniProt Q14119),-0.186,-0.42
WT1_P19544_385_HTGVKPFQCK (UniProt P19544),-0.144,-0.103
WDR37_Q9Y2I8_329_TANLYDVETSELVHSLTGHDQELTHCCTHPTQR (UniProt Q9Y2I8),0.0866,-0.193
USP34_Q70CQ2_2033_CQVADMK (UniProt Q70CQ2),0.0209,0.0671
UFC1_Q9Y3C8_116_ICLTDHFK (UniProt Q9Y3C8),-0.127,-0.0548
TXNL1_O43396_135+149_AGCECLNESDEHGFDNCLR (UniProt O43396),0.0914,-0.234
UBR4_Q5T4S7_4839+4841_QMEELIEEPGLTCCICR (UniProt Q5T4S7),0.337,0.209

Target,probe-labelled cysteine peptide fold change (10 µM),probe-labelled cysteine peptide fold change (50 µM)
VCPIP1_Q96JH7_219_SQECLIPVHVDGDGHCLVHAVSR (UniProt Q96JH7),-0.566,-1.68
WNK1_Q9H4A3_1135_VVECQLETHNR (UniProt Q9H4A3),0.0982,0.156
USP19_O94966_1017_LEDKGDTPLELGDDCSLALVWR (UniProt O94966),-0.14,-0.0111
USP40_Q9NVE5_50_NQGGTCYLNSLLQTLHFTPEFR (UniProt Q9NVE5),-0.26,-0.513
TXN2_Q99757_93_VVNSETPVVVDFHAQWCGPCK (UniProt Q99757),-0.376,-1.25
TRMT1_Q9NXH9_376_FSAACGPPVTPECEHCGQR (UniProt Q9NXH9),0.157,0.015
UAP1L1_Q3KQV9_271+278_LADPVFIGFCVLQGADCGAK (UniProt Q3KQV9),0.0951,0.0877
VPS13C_Q709C8_2276+2289_GIEHSLIEENCGVVVESIQVTLECGLGHR (UniProt Q709C8),0.105,-0.00969
VPS18_Q9P253_947_ADLDELVAAECVYCGELMIR (UniProt Q9P253),0.712,0.481
VPS29_Q9UBQ0_36+41_IQHILCTGNLCTK (UniProt Q9UBQ0),0.0402,-0.0827
USP6_P35125_1036_AQAEPINLDSCLR (UniProt P35125),-0.111,-0.0406
TRMT61A_Q96FX7_209_FCSFSPCIEQVQR (UniProt Q96FX7),-0.023,-0.323
TXNRD1_Q16881_625_QLDSTIGIHPVCAEVFTTLSVTK (UniProt Q16881),0.301,0.194
UIMC1_Q96RL1_121_AIAESLNSCRPSDASATR (UniProt Q96RL1),0.14,-0.0493
UFC1_Q9Y3C8_116_ICLTDHFKPLWAR (UniProt Q9Y3C8),-0.522,-0.68
VPS13B_Q7Z7G8_3937_VACDVEVDGVR (UniProt Q7Z7G8),0.0676,-0.592
WDFY4_Q6ZS81_835_QWPDLEERMDEGDAAIMHPGVVCIMVR (UniProt Q6ZS81),-0.279,-0.333
UBR2_Q8IWV8_1360_ILSDEDKPLFGPLPCR (UniProt Q8IWV8),-0.139,-0.289
TTC28_Q96AY4_726_ALGNLGDIFICK (UniProt Q96AY4),0.224,0.1
WDHD1_O75717_781_CVELADLMTQNAVNLAIK (UniProt O75717),0.0994,0.0632
VCP_P55072_174_VVETDPSPYCIVAPDTVIHCEGEPIKR (UniProt P55072),0.0996,-0.0884

Target,probe-labelled cysteine peptide fold change (10 µM),probe-labelled cysteine peptide fold change (50 µM)
WAPL_Q7Z5K2_891_ALQHCEELIQQYNR (UniProt Q7Z5K2),0.739,0.496
TXNDC11_Q6PKC3_815_ECLQSEAVLQR (UniProt Q6PKC3),-0.111,-0.159
VPS45_Q9NRW7_359_NLLEVSEVEQELACQNDHSSALQNIK (UniProt Q9NRW7),0.273,-0.0913
USP4_Q13107_7_AEGGGCR (UniProt Q13107),0.644,0.609
UBR7_Q8N806_374_VQQVELICEYNDLK (UniProt Q8N806),-0.0738,0.0769
VPS72_Q15906_163_GPHCERPLTQEELLR (UniProt Q15906),0.0992,-0.085
URB1_O60287_315_ELVHNFLMDLCCSLK (UniProt O60287),-0.0229,-0.0236
WDFY4_Q6ZS81_878_QVMCEAGLLGTLMASCHR (UniProt Q6ZS81),0.0899,-0.0334
VAT1L_Q9HCJ6_253+255_ISAEGVDIVLDCLCGDNTGK (UniProt Q9HCJ6),0.196,-0.072
WDR44_Q5JSH3_642_ECLCCFQHIDFVTAIAFHPR (UniProt Q5JSH3),0.143,0.281
TTC30B_Q8N4P2_619_DSVIQECVQFLEHCELHGR (UniProt Q8N4P2),0.056,0.655
TYK2_P29597_1140_CPCEVYHLMK (UniProt P29597),-0.0795,-0.214
VPS11_Q9H270_586_EAPGCR (UniProt Q9H270),0.694,1.1
WDR70_Q9NW82_383_QAHDSGTDTSCVTFSYDGNVLASR (UniProt Q9NW82),0.312,-0.591
VCPIP1_Q96JH7_940_HCTFPHLPGK (UniProt Q96JH7),0.0492,0.0163
TTF2_Q9UNY4_1118_FVCEGTVEEK (UniProt Q9UNY4),-0.132,-0.00382
UBR2_Q8IWV8_1332_VHPNEEDPRVPIMCWGSCAYTIQSIER (UniProt Q8IWV8),-0.326,-0.616
UBA1_P22314_234_DNPGVVTCLDEAR (UniProt P22314),0.0251,-0.108
UBR7_Q8N806_99+101_CDCGNSK (UniProt Q8N806),-0.0898,-0.168
WDR91_A4D1P6_246_LGDSELAMVCSQR (UniProt A4D1P6),-0.0616,-0.273
TTLL12_Q14166_418_WGEDNHWICK (UniProt Q14166),0.0917,0.0468

Target,probe-labelled cysteine peptide fold change (10 µM),probe-labelled cysteine peptide fold change (50 µM)
WDR26_Q9H7D7_238_CELTPLK (UniProt Q9H7D7),-0.0356,-0.0732
UBR1_Q8IWV7_1726_LHLVWQQHCIIEEIAR (UniProt Q8IWV7),-0.0216,0.0386
UNC45A_Q9H3U1_503_ALVGLCK (UniProt Q9H3U1),0.0324,0.188
WDR12_Q9GZL7_185_ALHCCR (UniProt Q9GZL7),0.0665,0.103
TSR1_Q2NL82_618_AKEELIFHCGFR (UniProt Q2NL82),0.00999,0.0707
WDR47_O94967_672_GSIYCVAWSPCGQLLATGSNDK (UniProt O94967),-0.126,-0.567
UBR5_O95071_1942_SHNDEHSDVLPVLDVCSLK (UniProt O95071),-0.586,-0.263
TXN2_Q99757_90+93_VVNSETPVVVDFHAQWCGPCK (UniProt Q99757),-0.411,-1.31
VCPIP1_Q96JH7_207+219_SQECLIPVHVDGDGHCLVHAVSR (UniProt Q96JH7),-0.42,-1.06
UBE2E1_P51965_131_IYHCNINSQGVICLDILK (UniProt P51965),0.0832,0.188
UBR4_Q5T4S7_4146_QAACTIVEALATIPSR (UniProt Q5T4S7),0.0371,-0.0346
VCP_P55072_105_LGDVISIQPCPDVK (UniProt P55072),-0.0602,-0.113
VAV1_P15498_31_VTWDGAQVCELAQALR (UniProt P15498),0.0648,0.411
UBR5_O95071_1382+1386_LDCFTHCLIVK (UniProt O95071),0.374,0.564
TTC27_Q6P3X3_374_NNPVHTLTEVELLAFTSCLLSQPK (UniProt Q6P3X3),0.253,0.421
TXNL1_O43396_135+137+149_AGCECLNESDEHGFDNCLR (UniProt O43396),-0.02,-0.634
UAP1L1_Q3KQV9_271_LADPVFIGFCVLQGADCGAK (UniProt Q3KQV9),-0.0621,-0.144
TTC37_Q6PGP7_1162_CLLTSAIYALQGR (UniProt Q6PGP7),-0.13,-0.0818
TTF2_Q9UNY4_50_ATDIPVSHCLLHEDFVVELQGLLLPQDK (UniProt Q9UNY4),0.0771,0.271
VPS39_Q96JC1_681_LICDFPFDGLLEER (UniProt Q96JC1),0.145,0.086
